According to PubChem BioAssay AID1694 (National Center for Advancing Translational Sciences (NCATS), 2009):
Results filed as inconclusive are left out. Calls of active or inactive are those of the source. Calls follow the shape of the dose curve; as a rule, active = well fitted curve in the direction sought with a large enough effect; inconclusive = small, poorly fitted or top-dose-only effect, or another doubt; inactive = no such curve, though single readings can be large or run the other way.

Test: Confirmation Concentration-Response Assay for Inhibitors of Tau Fibril Formation, Total Fluorescence Counterscreen for Fluorescence Polarization
Settings: Alexa594-tau K18 total fluorescence counterscreen, interference, tau K18 with P301L mutation; series mostly up to 100 µM; fluorescence change, negative = quenching: at the top concentration
Excerpt: NIH Molecular Libraries Probe Production Network [MLPCN] NIH Chemical Genomics Center [NCGC] MLPCN Grant: X01 MH083262-01 Assay Provider: Carlo Ballatore, University of Pennsylvania NCGC Assay Overview: The microtubule-associated protein tau is an abundant protein in the axons of neurons that stabilizes microtubules. With its ability to modulate microtubule dynamics, tau contributes directly or indirectly, to key structural and regulatory cellular functions. Particularly important is the influence tau exerts on axonal transport, which allows signaling molecules, trophic factors and other essential cellular constituents to travel along the axons. Under pathological conditions, tau becomes sequestered into insoluble aggregates called neurofibrillary tangles. This phenomenon is believed to have pathological consequences by promoting axonal transport deficits that ultimately lead to synaptic dysfunction and neuronal loss. To identify inhibitors of tau aggregation, a heparin-induced tau fibril formation assay was used that employed a recombinantly expressed fragment of tau, K18 (Q242-E372), bearing a P301L mutation (Gustke et al. 1994; Hong et al. 1998). […] Total fluorescence (555 nm excitation and 632 nm emission) was measured to identify fluorescent or absorbent compounds at this wavelength. Such compounds may be artifacts that interfere with the Alexa 594 Tau fluorescence polarization assay. Gustke, N., B. Trinczek, et al. (1994). "Domains of tau protein and interactions with microtubules." Biochemistry 33(32): 9511-22. Hong, M., V. Zhukareva, et al. (1998). "Mutation-specific functional impairments in distinct tau isoforms of hereditary FTDP-17." Science 282(5395): 1914-7. Li, W. and V. M. Lee (2006). "Characterization of two VQIXXK motifs for tau fibrillization in vitro." Biochemistry 45(51): 15692-701. von Bergen, M., S. Barghorn, et al. (2001). "Mutations of tau protein in frontotemporal dementia promote aggregation of paired helical filaments by enhancing local beta-structure." J Biol Chem 276(51): 48165-74.
For screening, 2 uL/well human K18 P301L (15 uM unlabeled and 0.24 uM Alexa 594-labeled tau final concentrations) in reagent buffer (100 mM sodium acetate pH 7) was dispensed into black solid 1536-well plates (Grenier) using a solenoid-based dispenser. Following transfer of 23 nL compound or DMSO vehicle by a pin tool, 2 uL/well heparin (20 uM final concentration) in reagent buffer was added and the plate centrifuged 15 s at 1000 RPM. Plates were incubated 6 hr at 37 C and then 1 uL/well ThT (30 uM final concentration) was added. After a 1 hr ambient incubation, the plates were read by an Envision (Perkin Elmer) to monitor Alexa 594 FP (555 nm excitation and 632 nm emission). Keywords: NIH Roadmap, MLPCN, MLI, MLSMR, NCGC, qHTS, tau, tauopathies, Alzheimer's disease, fibril, neurodegeneration, aggregation
In the case of `CN(C)C(=O)c1ccc(-c2cc[nH]c(=O)c2N)cc1`, the “fluorescence change, negative = quenching” value (from here on “fluorescence change”) was -10.2% (inactive).
In the case of `CCOC(=O)c1nn(-c2ccc(OC)cc2)c(=O)c2c(NC(=O)Cc3ccccc3)scc12`, the “fluorescence change” value was -11.1% [at 57.1 µM] (inactive).
In the case of `O=S(=O)(c1ccc(NC(=S)N/N=C/c2ccc(N3CCOCC3)cc2)cc1)N1CCOCC1`, the “fluorescence change” value was 2.35% (inactive).
With `Cc1[nH]c(=O)c(C#N)cc1-c1ccncc1` the “fluorescence change” value was 2.45% (inactive).
In the case of `CC(C)(C)c1ccc(NC(=O)N2CCN(c3ccc([N+](=O)[O-])cn3)CC2)cc1`, the “fluorescence change” value was -1.23% (inactive).
For `COC(=O)c1c(NC(=O)CCCOc2ccc(C)cc2)sc2c1C(C(=O)OC)CC2` (stereo not given), the “fluorescence change” value was -0.983% (inactive).
In the case of `N#Cc1cccc(NC(=O)c2ccc3c(c2)N(Cc2cccc(Cl)c2)C(=O)c2ccccc2S3(=O)=O)c1`, the “fluorescence change” value was -2.79% (inactive).
In the case of `CCOC(=O)c1nn(-c2ccccc2)c(=O)c2c(NC(C)=O)scc12`, the “fluorescence change” value was 12.6% [at 57.1 µM] (inactive).
In the case of `COC(=O)CSc1nc2ccc(NC(=O)CSc3nnnn3Cc3ccccc3)cc2s1`, the “fluorescence change” value was -2.92% (inactive).
With `CCOC(=O)c1nn(-c2ccccc2)c(=O)c2c(NC(=O)c3ccccc3)scc12` the “fluorescence change” value was 0.942% [at 57.1 µM] (inactive).
For `NC(=O)c1nn(-c2ccccc2)c(=O)c2c(N)scc12`, the “fluorescence change” value was 1.1% [at 57.1 µM] (inactive).
For `CN(C)c1ccc(-c2cc[nH]c(=O)c2N)cc1`, the “fluorescence change” value was -17.8% (inactive).
For `Cc1ccc(N(C)S(=O)(=O)c2nnc(NC(=O)C3CCCCC3)s2)cc1`, the “fluorescence change” value was 4.56% (inactive).
For `O=C(Cc1ccccc1)Nc1sc2c(c1C(=O)Nc1ccc(Cl)cc1)CCCC2`, the Potency was “inactive”.
In the case of `Cc1ccc(N2C(=O)SC(Cc3ccccc3)C2=O)cc1` (stereo not given), the “fluorescence change” value was 14.2% (inactive).
In the case of `Nc1c(-c2ccncc2)cc[nH]c1=O`, the “fluorescence change” value was -12.5% (inactive).
In the case of `COC(=O)c1c(NC(=O)CCCOc2ccc(C(C)(C)C)cc2)sc2c1C(C(=O)OC)CC2` (stereo not given), the “fluorescence change” value was 4.07% (inactive).
In the case of `COC(=O)c1nn(-c2ccc(OC)cc2)c(=O)c2c(N)sc(C)c12`, the “fluorescence change” value was -0.76% (inactive).
With `Cn1ncc(Cl)c1C(=O)Nc1cccc(Cl)c1` the “fluorescence change” value was 8.4% (inactive).
With `CCOC(=O)c1nn(-c2cccc(C(F)(F)F)c2)c(=O)c2c(N)scc12` the Potency was 1.58 µM [quencher] (active).
With `CCOC(=O)c1nn(-c2ccccc2)c(=O)c2c(N)sc(C)c12` the “fluorescence change” value was -20.4% [at 57.1 µM] (inactive).
For `CC(=O)Nc1sc(C)c2cnn(-c3ccccc3)c(=O)c12`, the “fluorescence change” value was 4.58% [at 57.1 µM] (inactive).
With `COc1c(Cl)cccc1NC(=O)c1c(NC(=O)Cc2ccccc2)sc2c1CCCC2` the “fluorescence change” value was -3.36% [at 57.1 µM] (inactive).
With `CCN(c1ccccc1)S(=O)(=O)c1nnc(NC(=O)C(C)(C)C)s1` the “fluorescence change” value was -3.33% (inactive).
In the case of `O=C(Nc1sc2c(c1C(=O)Nc1cccc(Cl)c1)CCCC2)c1cccs1`, the “fluorescence change” value was -14.5% [at 57.1 µM] (inactive).
In the case of `Nc1scc2c(C(=O)N3CCOCC3)nn(-c3ccccc3)c(=O)c12`, the “fluorescence change” value was -0.72% [at 57.1 µM] (inactive).
With `COc1ccc(NC(=O)C2CCN(S(=O)(=O)c3c(C)noc3/C=C/c3cccs3)CC2)cc1Cl` the “fluorescence change” value was -12.3% (inactive).
With `CN(c1ccccc1)S(=O)(=O)c1nnc(NC(=O)COc2ccccc2)s1` the “fluorescence change” value was -11.1% (inactive).
In the case of `CCOC(=O)c1ccc(S(=O)(=O)Nc2nc3cc(S(=O)(=O)NC4=NCCCCC4)ccc3s2)cc1`, the “fluorescence change” value was 2.36% (inactive).
With `Cc1ccc(-c2ccc(/C=N/N=C3/NC(=O)C(CC(=O)O)S3)o2)c([N+](=O)[O-])c1` (stereo not given) the “fluorescence change” value was 4.37% (inactive).
In the case of `Nc1nn(-c2ccccc2)c(=O)c2c(N)scc12`, the “fluorescence change” value was -1.43% [at 57.1 µM] (inactive).
For `COc1cc(/C=N/N=C2/NC(=O)C(CC(=O)O)S2)ccc1OCc1ccc(Cl)cc1` (stereo not given), the “fluorescence change” value was 22.5% (inactive).
With `Cc1ccc(NC(=O)c2c(NC(=O)Cc3ccccc3)sc3c2CCCC3)cc1` the “fluorescence change” value was -4.68% [at 57.1 µM] (inactive).
For `O=C(O)CN1C(=O)/C(=C/c2ccc(-c3cccc(Cl)c3)o2)SC1=S`, the “fluorescence change” value was -10.4% (inactive).
With `CCOC(=O)c1ccc(-n2nc(C(=O)OCC)c3csc(N)c3c2=O)cc1` the “fluorescence change” value was -11.1% [at 57.1 µM] (inactive).
For `Cc1ccc(NC(=O)N2CCN(c3ccccn3)CC2)cc1`, the “fluorescence change” value was 5.36% (inactive).
For `CN(C)S(=O)(=O)c1cccc(N=C2NN=C(c3ccccc3)CS2)c1`, the “fluorescence change” value was -15.9% (inactive).
In the case of `COC(=O)C1CCc2sc(N)c(C(=O)OCc3ccccc3)c21` (stereo not given), the “fluorescence change” value was -3.27% [at 57.1 µM] (inactive).
With `NCCc1ccc(O)c(O)c1` the “fluorescence change” value was -17.2% (inactive).
With `O=C(Cn1c(=O)c(CNc2ccccc2)cc2cc3c(cc21)OCCO3)Nc1ccccc1Cl` the “fluorescence change” value was -14.4% (inactive).
